Assay results published in PubChem BioAssay.
Activity calls are given as the source filed them.

Key:
[1] = biological target: Albumin (Bos taurus) (UniProt P02769); assay: bovine serum albumin binders on microarray, profiling panel, artefact control for SMM control protein annotation, biochemical, small-molecule microarray, Alexa647 label, 635/667 nm fluorescence (AID 1118); conditions: BSA-A647 binding, fluorescence 635 nm, higher = more signal;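 further: score merges 667 nm emission intensity and signal-to-noise per printed compound spot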
Albumin (Bos taurus), sequence (P02769 whole entry, looked up): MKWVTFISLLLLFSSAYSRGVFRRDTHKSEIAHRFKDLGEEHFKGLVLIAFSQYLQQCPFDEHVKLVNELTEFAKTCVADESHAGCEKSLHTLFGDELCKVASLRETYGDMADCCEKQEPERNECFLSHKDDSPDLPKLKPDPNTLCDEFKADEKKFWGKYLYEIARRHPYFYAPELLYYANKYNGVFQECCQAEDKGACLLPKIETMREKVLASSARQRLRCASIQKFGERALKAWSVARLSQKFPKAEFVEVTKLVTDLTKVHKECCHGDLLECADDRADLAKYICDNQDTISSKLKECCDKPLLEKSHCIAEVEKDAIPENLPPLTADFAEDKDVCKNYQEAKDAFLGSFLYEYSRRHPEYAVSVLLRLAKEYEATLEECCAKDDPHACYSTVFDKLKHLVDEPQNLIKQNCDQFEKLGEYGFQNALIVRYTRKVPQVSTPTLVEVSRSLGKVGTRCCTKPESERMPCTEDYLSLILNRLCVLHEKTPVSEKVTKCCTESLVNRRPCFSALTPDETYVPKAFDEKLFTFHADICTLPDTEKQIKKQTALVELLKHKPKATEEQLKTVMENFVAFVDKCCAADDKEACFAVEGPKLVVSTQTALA

[2] = small-molecule microarray binders of probe aXIP, primary screen, biochemical, NeuroSMM set, 635/667 nm fluorescence (AID 1119); conditions: higher = more signal, called active from +8 up or from −8 down;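 further: probe is the protein aXip251-270 applied at 1 µg/mL to compound-printed slides; binding of probe to printed compounds measured as 667 nm fluorescence plus signal to noise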
[3] = small-molecule binders of probe aNOTCH3, primary screen, biochemical, small-molecule microarray, 635/667 nm fluorescence (AID 1120); conditions: higher = more signal;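 further: probe is a biotin-tagged antibody raised against NOTCH3 rather than NOTCH3 protein; score merges spot fluorescence near 667 nm with spot signal to noise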
[4] = small-molecule binders of probe aNOTCH2, primary screen, biochemical, small-molecule microarray, 635/667 nm fluorescence (AID 1121); conditions: higher = more signal;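 further: score merges feature fluorescence read at 667 nm with its signal to noise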
[5] = biological target: Carbonic anhydrase 2 (Homo sapiens) (UniProt P00918); assay: CAII small-molecule binders, profiling panel, biochemical, small-molecule microarray, Alexa647-labelled CAII (AID 1122); conditions: CAII-A647 binding fluorescence, higher = more signal
[6] = COS7 lysate on small-molecule microarray, probe aHis, 635 nm (AID 1123); conditions: COS7 cell lysate, fluorescence, higher = more signal;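 further: z-score combines 667nm fluorescence intensity with signal-to-noise per printed compound spot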
[7] = compound binding in COS7 lysate, probe aLAP1, primary screen, cell lysate, small-molecule microarray (AID 1124); conditions: probe aLAP1, fluorescence, higher = more signal;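 further: lysate comes from COS7 cells expressing LAP1 and is applied at 0.3 µg/mL; score merges spot fluorescence near 667 nm with signal-to-noise over triplicate slides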
[8] = test system: Sam68 (KHDRBS1); assay: Sam68 small-molecule binders, primary screen, biochemical, small-molecule microarray, 635 nm fluorescence (AID 1125); conditions: small-molecule microarray binding, higher = more signal;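 further: score merges 667 nm channel intensity with signal to noise over triplicate slides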
[9] = test system: Chordin-like protein 2 (CHRDL2); assay: CHRDL2 small-molecule binders, primary screen, biochemical, small-molecule microarray, 635 nm fluorescence (AID 1126); conditions: small-molecule microarray binding, fluorescence 635 nm; higher = more signal;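 further: printed compound slides probed with Chrdl2 protein at 4 µg/mL for 1 h at 4 C; score merges 667 nm emission intensity with signal to noise over three replicate slides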
[10] = biological target: Concanavalin-A (Canavalia ensiformis) (UniProt P02866); assay: ConA small-molecule binders, primary screen, artefact control for SMM control protein annotation, biochemical, small-molecule microarray, Alexa647 label, 635 nm (AID 1127); conditions: ConA-A647 binding fluorescence, higher = more signal;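 further: z combines 667 nm emission intensity with signal-to-noise across three replicate slides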
Concanavalin-A (Canavalia ensiformis), sequence (P02866 whole entry, looked up): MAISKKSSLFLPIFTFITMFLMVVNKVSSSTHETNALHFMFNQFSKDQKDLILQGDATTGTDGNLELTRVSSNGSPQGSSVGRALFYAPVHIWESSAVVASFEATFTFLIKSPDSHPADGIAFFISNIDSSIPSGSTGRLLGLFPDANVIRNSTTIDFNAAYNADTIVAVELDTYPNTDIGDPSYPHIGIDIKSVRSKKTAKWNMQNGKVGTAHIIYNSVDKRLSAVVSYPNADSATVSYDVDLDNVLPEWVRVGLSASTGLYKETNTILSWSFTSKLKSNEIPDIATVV

Compound	composite z-score [1]	composite Z-score [2]	composite z-score [3]	composite z-score [4]	composite z-score [5]	composite z-score [6]	composite z-score [7]	composite z-score [8]	composite z-score [9]	composite z-score [10]
CO[C@H]1COC(=O)[C@H](C)NC(=O)CC=C[C@@H](C)[C@H](NS(=O)(=O)c2ccc(C)cc2)COC(=O)CC=C[C@@H]1C	-0.524	0.0426 (inactive)	-0.152	-0.146	0.651	-0.616	-0.177	-1.03	1.41	-0.206
CC(C)CNC(=O)[C@@]1(C)c2ccccc2C(=O)N(Cc2ccc(OC(F)(F)F)cc2)[C@H]1c1ccc(CO)cc1	-0.2	0.416 (inactive)	-0.241	-0.0094	0.706	1.17	0.559	-0.718	-1.3	-1.74
COCCCNC(=O)[C@@]1(Sc2ccc(C)cc2)CC(=O)N(Cc2cc(C(F)(F)F)cc(C(F)(F)F)c2)[C@@H]1c1ccc(CO)cc1I	-0.306	0.297 (inactive)	-0.227	-0.133	0.85	0.57	-0.874	-0.955	-1.19	-0.82
CO[C@@H]1COC(=O)[C@H](C)NC(=O)CC=C[C@@H](C)[C@H](NS(=O)(=O)c2ccc(C)cc2)COC(=O)CC=C[C@@H]1C	-0.471	0.237 (inactive)	0.0066	-0.0554	-0.185	0.0657	-0.319	-0.354	-0.0932	-0.809
C=CCN(C(=O)C1N(c2ccc(CCO)cc2)C(=O)C2C(C(=O)O)C3C=CC21O3)C(C)(C)C (stereo not given)	-1.21	-0.12 (inactive)	-0.549	-0.171	0.971	1.42	-0.262	-1.24	-4.23	-3.08
[N-]=[N+]=NCc1ccccc1C[C@@]1(C(=O)O)N=C(c2ccc(OCCCO)cc2)O[C@@H]1c1ccccc1N=[N+]=[N-]	0.855	0.198 (inactive)	0.328	-0.0424	0.726	2.05	0.497	1.3	-0.256	0.421
Cc1ccc(S[C@]2(C(=O)NC(C)C)CC(=O)N(Cc3cc(C(F)(F)F)cc(C(F)(F)F)c3)[C@@H]2c2ccc(CO)cc2I)cc1	-1.25	0.0296 (inactive)	-0.313	-0.14	0.788	1.31	0.917	-0.733	-1.21	-0.442
C[C@@H]1NC(=O)[C@H](Cc2ccccc2)NC(=O)[C@@]23C(=O)N[C@@H](Cc4ccccc4)C2[C@H](C)[C@@]2(C)O[C@H]2C3/C=C/C/C=C\CNC1=O (stereo not given in full)	0.0296	0.0437 (inactive)	-0.0996	0.364	0.82	-0.741	-0.634	-0.276	0.399	-0.265
CCN1C(C)=C(C(=O)OC)[C@@H](c2ccccc2)N2C(=O)[C@@]3(C(=O)OC)O[C@@]12[C@@H]1C(=O)CCC[C@@H]13	-0.439	-0.166 (inactive)	-0.0345	-0.195	0.558	-0.503	-0.227	0.475	1.46	-0.92
Cc1ccc(S[C@]2(C(=O)NC3CC3)CC(=O)N(Cc3cc(C(F)(F)F)cc(C(F)(F)F)c3)[C@@H]2c2ccc(CO)cc2)cc1	0.371	-0.421 (inactive)	-0.0345	-0.169	0.375	0.42	1.13	0.792	0.115	0.633
C[N+](C)(C)CCCCNC(=O)[C@@H]1C[C@@H]2C(=O)N3CCC[C@H]3C(=O)N2[C@@H]1c1cccc(OCCO)c1	-0.486	2.6 (inactive)	-0.199	-0.153	0.678	0.538	0.248	1.04	1.04	0.909
Cc1ccc(S[C@]2(C(=O)NC(C)C)CC(=O)N(C3Cc4ccccc4C3)[C@@H]2c2ccc(CO)cc2)cc1	0.451	0.52 (inactive)	-0.409	-0.205	0.81	1.86	0.123	-0.0334	-1.2	1.16
CC[C@H]1C2=C3C(CC[C@H]4C(OC)OC[C@](C)([C@@H]34)N(C(=O)OC(C)(C)C)C2)C(CO)C1CO (stereo not given in full)	1.05	0.067 (inactive)	0.619	0.437	0.486	3.15	0.903	1.29	-0.656	1.16
COCCOC(=O)N1C(=O)[C@@]2(c3cc(C#CC4(O)CCCCCC4)ccc31)[C@H](C(=O)N1CCCCCCC1)[C@H]1C(=O)O[C@H](c3ccccc3)[C@H](c3ccccc3)N1[C@@H]2c1ccc(O)cc1	-0.653	0.108 (inactive)	0.885	0.337	0.485	2.62	-0.139	1.3	0.519	1.08
C=C(CCCC)C(=O)CC[C@@H](OC(=O)c1cccnc1)c1cccc(OCCO)c1	-1.06	-0.123 (inactive)	0.0351	-0.148	0.15	0.0383	0.0475	0.789	0.207	-0.158
CCCC[C@H]1OB(O)C[C@H]2C1=C(COC)C[C@H]1C(=O)N(Cc3ccccc3)C(=O)[C@H]12	0.11	-0.328 (inactive)	0.0727	-0.182	0.606	0.0082	0.102	0.252	-0.0765	0.106
C#C[C@H](O[Si](C#Cc1ccccc1)(C(C)C)C(C)C)c1ccccc1	0.0778	0.422 (inactive)	-0.293	-0.0743	0.564	0.0271	0.252	0.0094	-0.429	-0.683

Compound	composite z-score [1]	composite Z-score [2]	composite z-score [3]	composite z-score [4]	composite z-score [5]	composite z-score [6]	composite z-score [7]	composite z-score [8]	composite z-score [9]	composite z-score [10]
C=C(COC)C(=O)CC[C@H](OC(=O)c1ccccc1-c1ccccc1C(=O)O)c1cccc(OCCO)c1	-0.611	0.61 (inactive)	0.123	-0.118	0.418	4.78	0.893	0.735	1.43	0.893
CN1C(=O)C2C=CC(C(O)c3ccc(N(C)C)cc3)N(Nc3ccc([N+](=O)[O-])cc3[N+](=O)[O-])C2C1=O (stereo not given)	0.944	-0.399 (inactive)	0.586	0.0683	0.729	2.72	1.4	1.21	0.556	0.884
CCOC(=O)C1=CC[C@@H](c2ccccc2)N(S(=O)(=O)c2ccc(C)cc2)[C@H]1C	0.972	0.102 (inactive)	0.29	0.0832	0.671	2.49	0.689	1.29	0.416	1.05
O=[N+]([O-])c1ccc(C[n+]2ccc3ccc(O)cc3c2)o1	0.895	0.14 (inactive)	0.0736	-0.0746	0.64	0.466	0.98	0.534	0.0197	1.11
CCCNC(=O)[C@@H]1c2ccccc2C(=O)N(Cc2cc(F)cc(C(F)(F)F)c2)[C@H]1c1ccc(CO)cc1	-0.0179	0.457 (inactive)	0.193	0.171	0.584	2.2	-0.273	1.3	0.341	1.14
CN1C2C=C(c3ccc(CO)cc3)C(C3C(=O)N(C(N)=O)C(=O)C32)C1c1cccs1 (stereo not given)	-0.444	0.173 (inactive)	0.0261	-0.162	0.704	0.4	-0.342	0.0726	-0.934	-0.0029
COCCOC(=O)N1C(=O)[C@@]2(c3cc(C#CC4=CCCCC4)ccc31)[C@H](C(=O)NC[C@H](O)c1ccccc1)[C@H]1C(=O)O[C@H](c3ccccc3)[C@H](c3ccccc3)N1[C@@H]2c1ccccc1OCCO	0.648	0.155 (inactive)	0.315	-0.0311	0.358	1.11	0.474	1.3	0.239	1.09
CCCC=C(CCC)[C@@H](NS(=O)(=O)c1ccc(-c2ccccc2)cc1)c1ccc(C(=O)OC)cc1	-0.0722	-0.682 (inactive)	-0.0846	-0.0651	-0.291	0.257	0.515	-0.829	-0.705	0.115
COC(=O)[C@@]1(Cc2ccc(OC)cc2)[C@H]2c3cc(C(=O)N(C)C)n(CCc4ccc(OC)c(Br)c4)c3C[C@H]2CN1C(=O)c1ccccc1	1.11	-0.665 (inactive)	0.831	0.395	0.718	2.9	0.482	1.29	-1.11	1.2
C#CCNC(/C=C/c1ccccc1)CO (stereo not given)	-0.086	0.234 (inactive)	-0.104	-0.115	-0.152	0.14	-0.0995	0.134	0.3	0.262
CC(=O)Nc1ccc([C@H]2[C@H](C)CC[C@H]3C(=O)N4[C@@H](CC[C@@H](C)[C@@H]4c4ccc(NC(C)=O)cc4)C(=O)N32)cc1	0.626	-0.222 (inactive)	-0.0699	-0.195	0.634	1.24	0.264	1.31	0.378	1.12
C[C@@H]1CC[C@H]2C(=O)N3[C@@H](CC[C@@H](C)[C@@H]3c3cccc(N4CCOCC4)c3)C(=O)N2[C@H]1c1cccc(Br)c1	0.718	0.307 (inactive)	-0.0259	-0.0956	0.459	0.425	0.336	1.16	0.932	0.92
O=C(CS)NCCCCCNC(=O)[C@H]1C[C@H]2C(=O)N[C@@H](Cc3ccccc3)C(=O)N2[C@H]1c1ccc(O)cc1	0.237	-0.65 (inactive)	0.114	-0.0598	0.436	0.704	0.393	1.32	0.905	1.17
C=CCNC(=O)[C@H]1[C@@H]2C(=O)O[C@@H](c3ccccc3)[C@@H](c3ccccc3)N2[C@@H](c2ccccc2OCCO)[C@]12C(=O)N(C(=O)OCCOC)c1ccc(C#CCC(C(=O)OC)C(=O)OC)cc12	0.255	1.06 (inactive)	-0.0448	-0.0829	0.634	2.13	0.689	1.3	-0.052	1.12
O=C1O[C@@H](c2ccccc2)[C@@H](c2ccccc2)N2[C@@H](c3ccc(OCCO)cc3)[C@]3(C(=O)Nc4ccc(C#CCCO)cc43)[C@@H](C(=O)N3CCN(c4ncccn4)CC3)[C@H]12	0.536	0.337 (inactive)	0.143	-0.0684	0.485	1.87	0.188	1.32	0.168	1.17
CN(C)CCCC[C@@H]1NC(=O)[C@@H]2C[C@H](C(=O)NCCCCCNC(=O)CS)[C@H](c3ccc(O)cc3)N2C1=O	0.885	0.0077 (inactive)	0.0261	-0.0976	0.58	1.18	0.24	0.697	1.07	1.15
